# Test results from PubChem BioAssay (Tox21).
# Inconclusive results are not listed. Activity calls are given as the source filed them. Unless noted, calls come from the whole dose curve; as a rule, active = well fitted curve in the direction sought with a large enough effect in the repeat runs; inconclusive = weak or mixed curves; inactive = no such curve, though single readings can be large; an effect the other way counts as inactive or inconclusive.
# Legend:
# [1] = qHTS assay to identify small molecule antagonists of the peroxisome proliferator-activated receptor delta (PPARd) signaling pathway - cell viability counter screen (AID 743213); note: nearly all actives have a fitted effect of over 50% in size; note: potency is the fitted concentration of half-maximal effect
# Method in brief: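 HEK293H PPARd UAS-bla cells, 5 h pre-incubation, compound + L165041 300 nM final, 17 h 37 C; B/G FRET substrate 2 h RT; then CellTiter-Glo 30 min RT, luminescence.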
# [2] = qHTS assay to identify small molecule agonists of the farnesoid-X-receptor (FXR) signaling pathway - cell viability counter screen (AID 743218); note: nearly all actives have a fitted effect of over 45% in size; note: potency is the fitted concentration of half-maximal effect
# Method in brief: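 Luminescence from CellTiter-Glo, read after 30 min at RT, reports viability of GeneBLAzer FXR-UAS-bla HEK 293T cells treated 16 h with compounds in the wells used for the beta-lactamase reporter.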
# [3] = qHTS assay to identify small molecule antagonists of the farnesoid-X-receptor (FXR) signaling pathway - cell viability counter screen (AID 743221; active = well fitted cell-killing curve with a large enough effect in the repeat runs, not every such curve was filed as active; note: nearly all actives have a fitted effect of over 50% in size; note: potency is the fitted concentration of half-maximal effect)
# Method in brief: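 Multiplexed counter screen: viability of FXR-bla HEK 293T cells under agonist stimulation by chenodeoxycholic acid (50 uM, final) and test compound for 16 h at 37 C, measured by CellTiter-Glo luminescence in the reporter wells.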
# [4] = qHTS assay to identify small molecule agonists of the vitamin D receptor (VDR) signaling pathway - cell viability counter screen (AID 743224); note: nearly all actives have a fitted effect of over 50% in size; note: potency is the fitted concentration of half-maximal effect
# Method in brief: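 Cytotoxicity counter screen: VDR-bla cells, 16 h compound exposure at 37C, 5% CO2; CellTiter-Glo luminescence, 30 min RT, same wells as bla read.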
# [5] = qHTS assay to identify small molecule antagonists of the vitamin D receptor (VDR) signaling pathway - cell viability counter screen (AID 743225); note: potency is the fitted concentration of half-maximal effect; nearly all actives have a fitted effect of over 50% in size
# Method in brief: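 HEK293T VDR-bla; cpd + 1a,25-(OH)2D3 3 nM final, 16 h 37C/5% CO2; B/G FRET substrate 2 h RT; then CellTiter-Glo 30 min RT, luminescence.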
# [6] = qHTS assay to identify small molecule antagonists of the retinoid-related orphan receptor gamma (ROR-gamma) signaling pathway - cell viability counter screen (AID 1159520); note: nearly all actives have a fitted effect of over 50% in size; note: potency is the fitted concentration of half-maximal effect
# Method in brief: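 Tet-on ROR gamma CHO cells (1,000/well) were plated 4 hr, given compounds in DMSO for 2 hr at 37 C, then induced with 1 uM final doxycycline for 16 hr. Viability was read as ATP by CellTiter-Glo luminescence after 30 min.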
# [7] = biological target: Nuclear receptor ROR-gamma (Homo sapiens) (UniProt P51449); test: qHTS assay to identify small molecule antagonists of the retinoid-related orphan receptor gamma (ROR-gamma) signaling pathway (AID 1159521; note: nearly all actives have a fitted effect of over 50% in size; note: potency is the fitted concentration of half-maximal effect)
# Method in brief: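 Cells were plated, rested 4 h at 37 C, exposed to compounds for 2 h, then given 1 uM final doxycycline hyclate to induce RORγ expression. After 16 h, ONE-Glo luminescence from the ROR response element reporter was measured.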
# [8] = qHTS assay to identify small molecule agonists of the AP-1 signaling pathway - cell viability counter screen (AID 1159525; calls by dose curve; note: nearly all actives have a fitted effect of over 55% in size; note: potency is the fitted concentration of half-maximal effect)
# Method in brief: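 Each titration point was normalised to DMSO and tetra n-octyl ammonium bromide controls. The read was Cell Titer Glo luminescence after 30 min at RT, following 5 h compound exposure of ME-180 AP-1-bla cells at 37 °C.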
# [9] = qHTS assay to identify small molecule agonists of the RXR signaling pathway - cell viability counter screen (AID 1159529)
# Method in brief: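 Steps: seed RXR-alpha-UAS-bla HEK 293T cells in assay medium containing 2% charcoal-stripped FBS; incubate 5 hr; add compounds in DMSO; incubate 16 hr at 37 C; after the bla read, add CellTiter-Glo and read luminescence at 30 min.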
# [10] = qHTS assay to identify small molecule antagonists of the retinoid acid receptor (RAR) signaling pathway - cell viability counter screen (AID 1159551); note: nearly all actives have a fitted effect of over 35% in size; note: potency is the fitted concentration of half-maximal effect
# Method in brief: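 C3RL4 RARE-luciferase line; cpds + retinol 1 uM final, 6 h, 37 C/5% CO2; CellTiter-Glo ATP luminescence, 30 min RT.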
# [11] = qHTS assay to identify small molecule antagonists of the retinoic acid receptor (RAR) signaling pathway (AID 1159552; note: nearly all actives have a fitted effect of over 50% in size; note: potency is the fitted concentration of half-maximal effect)
# Method in brief: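 Retinol at 1 uM final stimulated RARE-luciferase expression in C3RL4 cells exposed to test compounds for 6 hr at 37 C. Reduced luminescence, read 30 min after detection reagent, indicated pathway antagonism.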
# [12] = biological target: Bile acid receptor (Homo sapiens) (UniProt Q96RI1); test: qHTS assay to identify small molecule antagonists of the farnesoid-X-receptor (FXR) signaling pathway (AID 743217; active = well fitted inhibition curve with a large enough effect in the signal ratio in the repeat runs, not every such curve was filed as active; the % refers to the signal ratio)
# Chain of Bile acid receptor (Homo sapiens) (Q96RI1 whole entry, looked up): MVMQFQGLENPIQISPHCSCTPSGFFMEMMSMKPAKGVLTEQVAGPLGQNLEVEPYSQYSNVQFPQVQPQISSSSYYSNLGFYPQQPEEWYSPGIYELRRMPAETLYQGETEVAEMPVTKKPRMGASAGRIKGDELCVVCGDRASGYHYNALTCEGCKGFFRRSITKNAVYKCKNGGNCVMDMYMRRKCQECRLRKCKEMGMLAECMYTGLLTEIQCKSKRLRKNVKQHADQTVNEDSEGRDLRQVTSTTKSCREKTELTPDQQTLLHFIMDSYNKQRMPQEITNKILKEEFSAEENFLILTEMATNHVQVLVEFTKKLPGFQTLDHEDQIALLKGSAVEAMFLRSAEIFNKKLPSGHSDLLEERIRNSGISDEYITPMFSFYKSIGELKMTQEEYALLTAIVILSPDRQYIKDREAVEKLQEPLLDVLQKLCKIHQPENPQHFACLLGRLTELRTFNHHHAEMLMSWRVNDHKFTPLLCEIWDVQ
# Method in brief: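 Read-out: beta-lactamase FRET fluorescence (LiveBLAzer B/G substrate, 2 h, room temperature) in GeneBLAzer FXR-UAS-bla HEK 293T cells. Compounds were co-dosed with 50 uM chenodeoxycholic acid (final) and incubated 16 h at 37 °C.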
# [13] = biological target: Bile acid receptor (Homo sapiens) (UniProt Q96RI1); test: qHTS assay to identify small molecule agonists of the farnesoid-X-receptor (FXR) signaling pathway (AID 743220; active = well fitted activation curve with a large enough effect in the signal ratio in the repeat runs, not every such curve was filed as active; the % refers to the signal ratio)
# Method in brief: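 FXR-UAS-bla HEK 293T cells carrying a UAS-driven beta-lactamase reporter were plated for 5 h at 37C/5% CO2, then exposed to DMSO-dissolved Tox21 10K compounds for 16 h at 37C. A LiveBLAzer B/G FRET substrate was loaded for 2 h at room temperature before fluorescence reading.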
# [14] = biological target: Retinoic acid receptor RXR-alpha (Homo sapiens) (UniProt P19793); test: qHTS assay to identify small molecule agonists of the RXR signaling pathway (AID 1159527; calls by dose curve; note: nearly all actives have a fitted effect of over 35% in size; note: potency is the fitted concentration of half-maximal effect)
# Chain of Retinoic acid receptor RXR-alpha (Homo sapiens) (P19793 whole entry, looked up): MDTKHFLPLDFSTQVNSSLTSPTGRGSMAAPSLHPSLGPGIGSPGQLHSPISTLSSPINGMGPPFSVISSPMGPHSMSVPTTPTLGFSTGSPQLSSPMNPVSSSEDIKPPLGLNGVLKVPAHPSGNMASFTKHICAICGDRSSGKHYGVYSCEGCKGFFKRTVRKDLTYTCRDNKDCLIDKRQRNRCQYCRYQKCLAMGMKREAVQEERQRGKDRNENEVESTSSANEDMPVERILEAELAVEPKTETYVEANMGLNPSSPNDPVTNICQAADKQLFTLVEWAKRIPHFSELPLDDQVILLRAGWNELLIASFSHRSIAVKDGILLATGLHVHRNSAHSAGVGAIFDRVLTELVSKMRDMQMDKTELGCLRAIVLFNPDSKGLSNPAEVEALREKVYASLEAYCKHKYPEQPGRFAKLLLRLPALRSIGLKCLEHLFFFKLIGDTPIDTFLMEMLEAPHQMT
# Method in brief: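 Cells plated at 2,000/well, rested 5 hr at 37 C, pin-dosed with DMSO compound solutions, incubated 16 hr, then loaded with B/G FRET substrate for 2 hr at RT before dual-emission fluorescence reading.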
# [15] = qHTS assay to identify small molecule agonists of the retinoic acid receptor (RAR) signaling pathway (AID 1159553); note: potency is the fitted concentration of half-maximal effect
# Method in brief: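 RARE-luc C3RL4 cells; overnight attachment 37 C/5% CO2; compound (DMSO) 6 hr; luciferase reagent, 30 min RT; luminescence read-out.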
# [16] = biological target: Vitamin D3 receptor (Homo sapiens) (UniProt P11473); test: qHTS assay to identify small molecule agonists of the vitamin D receptor (VDR) signaling pathway (AID 743222; calls by dose curve)
# Chain of Vitamin D3 receptor (Homo sapiens) (P11473 whole entry, looked up): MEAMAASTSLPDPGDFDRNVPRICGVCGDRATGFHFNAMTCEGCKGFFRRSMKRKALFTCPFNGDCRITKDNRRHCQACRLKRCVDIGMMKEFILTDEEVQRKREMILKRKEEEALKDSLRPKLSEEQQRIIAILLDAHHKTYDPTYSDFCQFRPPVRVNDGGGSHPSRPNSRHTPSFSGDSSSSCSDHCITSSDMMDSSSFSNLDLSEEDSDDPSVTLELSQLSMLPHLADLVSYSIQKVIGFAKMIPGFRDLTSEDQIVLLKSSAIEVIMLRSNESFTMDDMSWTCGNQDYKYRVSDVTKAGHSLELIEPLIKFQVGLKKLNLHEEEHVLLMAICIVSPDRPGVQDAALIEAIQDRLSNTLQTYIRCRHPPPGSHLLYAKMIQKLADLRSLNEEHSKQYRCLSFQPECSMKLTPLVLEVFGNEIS
# Method in brief: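 Beta-lactamase reporter readout (LiveBLAzer B/G FRET, 2 h RT) in VDR-bla cells after 16 h compound treatment at 37C, 5% CO2; cells pre-incubated 4 h before pin transfer of DMSO solutions.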
# [17] = qHTS assay to identify small molecule agonists of the AP-1 signaling pathway (AID 1159526; calls by dose curve)
structure (smiles),measurement,setting,value
CN(C)CCOc1ccc(/C(=C(/CCCl)c2ccccc2)c2ccccc2)cc1,Potency,[1],10.3 µM (active)
same,Potency,[2],20.5 µM (active)
same,Potency,[3],40.9 µM (active)
same,Potency,[4],12.9 µM (active)
same,Potency,[5],12.9 µM (active)
same,Potency,[6],51 µM (active)
same,Potency,[7],22.8 µM (active)
same,Potency,[8],36.4 µM (active)
same,Potency,[9],18.3 µM (active)
same,Potency,[10],51 µM (active)
same,Potency,[11],57.2 µM (active)
Oc1ccc(Cl)cc1C1CCCC1,Potency,[1],inactive
same,Potency,[12],inactive
same,Potency,[2],inactive
same,outcome,[13],inactive
same,Potency,[3],inactive
same,Potency,[4],inactive
same,Potency,[6],inactive
same,Potency,[7],inactive
same,Potency,[14],11 µM (active)
same,Potency,[10],inactive
same,Potency,[15],inactive
COc1cc(/C=C/C(=O)CC(=O)/C=C/c2ccc(O)c(OC)c2)ccc1O,Potency,[2],24.7 µM (active)
same,Potency,[3],43.9 µM (active)
same,Potency,[4],49.3 µM (active)
same,Potency,[5],49.3 µM (active)
same,Potency,[6],48.9 µM (active)
same,Potency,[7],61.5 µM (active)
same,Potency,[11],inactive
same,Potency,[15],9.75 µM (active)
O=C1OC(O)C(C(Cl)Cl)=C1Cl (stereo not drawn),Potency,[3],inactive
same,outcome,[16],inactive
same,Potency,[6],7.07 µM (active)
same,Potency,[7],14.1 µM (active)
same,Potency,[8],inactive
O=C(Nc1ccc([N+](=O)[O-])cc1)Nc1ccc([N+](=O)[O-])cc1 (tested in a mixture with another compound),Potency,[6],inactive
same,Potency,[8],inactive
same,Potency,[17],inactive
same,Potency,[14],inactive
same,Potency,[9],0.848 µM (active)
CO[Si](OC)(c1ccccc1)c1ccccc1,Potency,[6],inactive
same,Potency,[7],61.1 µM (active)
same,Potency,[10],inactive
